# Rows were chosen to be rich in hits. Some 1.8% of all compounds tested hit in one or more screens of this group.
# ABCB6 inh 2 – inhibitors of human ABC transporter ABCB6; K562-ABCB6 porphyrin accumulation, flow cytometry, 1 h; hits give low values; 360,000 tested, 0.19% active; fluorescence ratio to DMSO, % at 10 µM;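 active means fluorescence ratio to DMSO below 75%, the collection mean minus 3 SD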;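 further: signal is porphyrin accumulated inside mitochondria; lower ratio means ABCB6 inhibition with less porphyrin fluorescence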
# INS-1E GSIS act – primary screen for activators of insulin secretion dependent on glucose, INS-1E cells, GLuc reporter luminescence. INS-1E GLuc reporter insulin secretion, 2-3 h. activation, % at 16.6 µM. 370,000 tested, 0.61% active. AID 743287;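 active means lowest replicate activation of at least 40%, so every replicate reaches that level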
# CendR NRP1 mod – alters CendR peptide binding to human NRP-1 | FAM-RPARPAR peptide binding to NRP-1, fluorescence polarization | 360,000 tested, 0.85% active | O14786 | inhibition, % at 25 µM;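 active means inhibition or corrected inhibition above about 18%, plus a signal ratio from 0.5 to 1.5, limit read from the data, passing the limit was not always enough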
# ARNT TACC3 PPI – ARNT/TACC3 interaction disruption; 390,000 tested, 0.66% active; AlphaScreen His-ARNT PAS-B/GST-TACC3 binding, luminescence; TACC3 fragment carries E629A point mutation; inhibition, % at 9.99 µM; Q9Y6A5;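 active means mean inhibition of replicates at least 50% and at least half of replicates each reaching 50%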
# iPSC survival up – hiPSC single-cell survival enhancement; 360,000 tested, 0.044% active; AID 602274; survival enhancement, % at 20 µM; ATPlite luminescence; 100% = ROCK inhibitor wells, 0% = DMSO; in the data active means survival enhancement above about 18%;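 further: cells exposed to compounds for 16 hours before the ATP read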
# A number is an active result; . = inactive; / = no result shown; + = active, no number.
SMILES,ABCB6 inh 2,INS-1E GSIS act,CendR NRP1 mod,ARNT TACC3 PPI,iPSC survival up
O=C(CCN1CCOCC1)NNC(=S)NC(=O)c1ccccc1,.,.,.,48,.
COc1ccc(C(=O)Oc2c(CN3CCOCC3)cc(Cl)c3cccnc23)cc1OC,/,.,/,/,/
CCCCC#Cc1ccc(C(=O)NNC(=O)Nc2ccccc2)o1,.,.,.,.,.
O=C1COc2ccc(C(=O)COC(=O)COc3ccccc3[N+](=O)[O-])cc2N1,.,.,25,.,.
O=C(C[C@H]1CC[C@@H]2[C@H](COC[C@H](O)CN2C(=O)c2ccc3c(c2)OCO3)O1)NC1Cc2ccccc2C1,/,.,/,.,/
Cc1noc(C)c1NC(=O)N[C@H]1C=C[C@H](CC(=O)NCCCN(C)C)O[C@H]1CO,/,.,/,.,/
[O-][n+]1cccc2cccc(O)c21,.,.,.,53,.
COc1ccc2c3c(n(C)c2c1)[C@H](CO)N(CC1CC1)CC31CN(C(=O)Nc2c(C)noc2C)C1,/,.,/,/,/
O=C(C[C@H]1C=C[C@H](NS(=O)(=O)c2ccccc2)[C@H](CO)O1)N1CCc2ccccc2C1,/,.,/,/,/
O=C1c2ccccc2NC(c2ccco2)N1/N=C/c1ccco1 (centres undefined),.,.,18.3,.,.
C/C=C/c1ccc2c(c1)O[C@@H](CN(C)C(=O)C1CCC1)[C@@H](C)CN([C@@H](C)CO)S2(=O)=O,/,.,/,/,/
CSc1nnc(-c2ccco2)c(-c2ccco2)n1,.,.,29,/,.
CCOC(=O)[C@H]1[C@H]2COc3ccc(C)cc3[C@@H]2N2C(=O)c3ccc(Cl)cc3NC(=O)[C@@]12C,.,.,.,.,.
CCc1n[nH]c(=S)n1/N=C/c1cc(OC)cc([N+](=O)[O-])c1O,.,.,47,/,.
CC(C)CN(C(=O)CCC(=O)OCC(=O)c1ccc(F)c(F)c1)c1c(N)n(CC(C)C)c(=O)[nH]c1=O,.,.,.,.,.
CCOC(=O)C(CC)Sc1ccc2nnc(-c3cccnc3)n2n1 (centres undefined),.,.,.,.,.
Cc1nnc(NS(=O)(=O)c2ccc(N=Nc3ccc(N)nc3N)cc2)s1,.,.,.,56.8,.
O=C(CCN1CCOCC1)c1ccccc1,.,105,.,.,.
CC1CCN(S(=O)(=O)c2ccc(Cl)s2)CC1,.,/,.,.,.
Cc1cc(C)n2nc(SC(C)C(=O)Nc3ccccc3F)nc2n1 (centres undefined),.,.,.,+,.
Cc1nc(NCc2ccco2)c2cn[nH]c2n1,.,.,28,.,.
C[C@@H](NC(=O)C[C@@H]1C[C@H]2c3cc(NC(=O)c4ccc5c(c4)OCO5)ccc3O[C@H]2[C@@H](CO)O1)c1ccccc1,/,.,/,/,/
CC(NCC(O)COCCC12CC3CC(CC(C3)C1)C2)c1ccccc1 (centres undefined),.,167,.,.,.
CC(C)CN=CC1=C(O)c2ccccc2C1=O,.,/,23,.,.
O=C(Cn1ccc(NC(=O)OCc2ccccc2)nc1=O)NCCCN1CCCC1=O,.,.,.,.,.
SMILES,ABCB6 inh 2,INS-1E GSIS act,CendR NRP1 mod,ARNT TACC3 PPI,iPSC survival up
CO[C@H]1CN(C)C(=O)c2ccc(NC(=O)Nc3ccc4c(c3)OCO4)cc2OC[C@H](C)NC[C@@H]1C,/,.,/,/,/
COc1ccc(C(=O)NCc2ccccc2)cc1S(=O)(=O)N1CCCc2ccccc21,.,.,.,/,.
O=[N+]([O-])c1ccc(Nc2ccccc2)c2nonc12,.,.,.,.,.
CCN(CC(=O)NCc1ccccn1)S(=O)(=O)c1cc(Cl)ccc1Cl,.,.,.,.,.
COc1ccc2c3c(n(C)c2c1)[C@@H](CO)N(C(=O)C1CCCC1)CC31CCN(C)CC1,/,.,/,/,/
O=S(=O)(NCc1ccccc1)c1ccc(S(=O)(=O)N(Cc2ccccn2)Cc2ccco2)cc1,.,.,38,.,.
CCCNC(=O)C1(C)CCN(C(=O)c2cccc(OC(F)(F)F)c2)C1 (centres undefined),.,.,.,/,.
O=C(C[C@H]1C[C@H]2c3cc(NC(=O)NC4CCCC4)ccc3O[C@H]2[C@H](CO)O1)NCc1ccc2c(c1)OCO2,/,.,/,.,/
O=C(N[C@@H](Cc1ccccc1)C(=O)OCc1ccccc1)c1nc[nH]c1C(=O)NC(c1ccccc1)c1ccccc1,.,.,27,.,.
CC(C)(C)Nc1nc(OCC(F)(F)F)nc(OCC(F)(F)F)n1,.,/,.,.,.
O=C1/C(=C\c2ccc(Cl)c(Cl)c2)CN(C(=O)CCN2CCOCC2)C/C1=C/c1ccc(Cl)c(Cl)c1,.,136,.,.,.
CCOC(=O)c1ccc(NC(=O)CSc2ccc(-c3cccnc3)nn2)cc1,.,.,.,.,.
C[C@@H]1O[C@H](C2CCCC2)CC2=C1C(=O)OC(C)(C)O2,.,60,.,/,.
O=C(Nc1nc(-c2ccccc2)cs1)c1ccco1,.,/,.,.,.
COc1cc(CN2CCC(Cc3ccccc3)CC2)cc([N+](=O)[O-])c1O,.,.,.,.,.
CCOc1ccc(C(=O)NCC(=O)NCCCSc2ccccc2)cc1OCC,.,.,.,.,.
C[C@H]1CCCCO[C@H](CN(C)C(=O)Nc2ccc(C(F)(F)F)cc2)[C@@H](C)CN([C@@H](C)CO)C(=O)c2cc(NC(=O)Nc3ccccc3)ccc2O1,/,.,/,.,/
C[C@@H]1CN([C@H](C)CO)C(=O)c2cc(NC(=O)Nc3cccc4ccccc34)ccc2O[C@@H](C)CCCCO[C@@H]1CN(C)S(=O)(=O)c1ccccc1,/,.,/,/,/
CNC(=O)COC(=O)c1ccccc1C(=O)c1ccc(Cl)c([N+](=O)[O-])c1,.,.,.,.,.
CSc1nc(NC(C)C)nc(N2CCOCC2)n1,.,116,.,.,.
S=C(NCCCNC(=S)Nc1ccccc1)Nc1ccccc1,.,.,48,.,.
CCOc1ccc(-c2c(C(=O)N/N=C/c3sccc3C)nnn2-c2nonc2N)cc1,.,/,24,.,.
O=C(CN1CCOCC1)N[C@@H]1CC[C@H](CCNC(=O)C2CCC2)O[C@H]1CO,/,.,/,.,/
CCOC(=O)c1cnc2c(cnn2C)c1Oc1ccc(OC)cc1,.,62,.,.,.
CCc1ccc(NC(=O)N(CCCN2CCOCC2)C(C)c2cc3cccc(OC)c3o2)cc1 (centres undefined),.,.,37,.,.
SMILES,ABCB6 inh 2,INS-1E GSIS act,CendR NRP1 mod,ARNT TACC3 PPI,iPSC survival up
O=c1[nH][nH]cc1C=Nc1cc(Cl)ccc1O,.,.,.,49,.
Cc1cc(=O)[nH]c(N/N=C/c2c(O)n(-c3ccccc3)c(=O)c3ccccc23)n1,.,.,.,72,.
CS(=O)(=O)N(CC(=O)Nc1ccccc1F)C1CCCCC1,.,.,23,.,.
Cc1ccc(-n2nnnc2SCC(=O)Nc2ncc(Cc3ccccc3Cl)s2)cc1,.,156,.,.,.
CC(=O)N1[C@@H](CO)[C@@H](c2ccccc2)C12CN(C(=O)c1cnccn1)C2,/,.,/,/,/
C/C=C1\COC(C(=O)NCc2cccc(OC)c2OC)(C(F)(F)F)C=C1C=C1CCCCC1 (centres undefined),.,72.7,.,.,.
CC(=O)Cc1nsc(NC(=O)c2ccc(-c3cccc(Cl)c3)o2)n1,.,42,.,.,.
COc1ccc2c3c([nH]c2c1)[C@H](CO)N(C(=O)c1ccncc1)CC31CN(C(=O)NC(C)C)C1,/,.,/,/,/

# Screening results deposited in PubChem BioAssay by several laboratories.
